This is an account of results in PubChem BioAssay (Tox21).

Assay [1] in a line: qHTS assay to identify small molecule agonists of the vitamin D receptor (VDR) signaling pathway - cell viability counter screen (AID 743224). Note: series mostly up to about 63 µM; % is set by controls: 0 for no effect and ±100 for the full control effect; nearly all actives have a fitted effect of over 50% in size. Summed up: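 Plated VDR-bla cells (4 h, 37C) received compound, incubated 16 h, then LiveBLAzer substrate 2 h RT; CellTiter-Glo added afterwards, luminescence read at 30 min.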
On the technique in general: In qHTS, concentration-response curves come from the screen itself.

Assay [2] is described as follows: qHTS assay to identify small molecule antagonists of the vitamin D receptor (VDR) signaling pathway - cell viability counter screen (AID 743225). Note: % is set by controls: 0 for no effect and ±100 for the full control effect; nearly all actives have a fitted effect of over 50% in size. Summed up:
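Same-well multiplex: following 16 h treatment of HEK 293T cells carrying a UAS-driven beta-lactamase reporter with compound and agonist (3 nM final), and a 2 h FRET substrate step, CellTiter-Glo was added and luminescence read after 30 min.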

Assay [3] is described as follows: qHTS assay to identify small molecule agonists of the NFkB signaling pathway (AID 1159509; active = well fitted curve in the direction sought with a large enough effect in the signal ratio in the repeat runs, not every such curve was filed as active; the % refers to the signal ratio; note: series mostly up to about 61 µM; % is set by controls: 0 for no effect and ±100 for the full control effect). The method in brief: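 NFkB-bla ME-180 cells carry a beta-lactamase reporter under an NF-kB response element. They were plated overnight, then exposed to compounds for 5 h at 37 C. Read-out is LiveBLAzer FRET after 1.5 hr at room temperature (405 nm excitation; 460/530 nm emission).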

Assay [4] is described as follows: qHTS assay to identify small molecule antagonists of the retinoid-related orphan receptor gamma (ROR-gamma) signaling pathway - cell viability counter screen (AID 1159520). Note: % is set by controls: 0 for no effect and ±100 for the full control effect; nearly all actives have a fitted effect of over 50% in size. The method in brief: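 Cytotoxicity was read from cellular ATP (CellTiter-Glo luminescence) after 16 hr at 37 C with 1 uM doxycycline induction. The inducer was added 2 hr after compound transfer to Tet-on ROR gamma CHO cells.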

Assay [5] has as its target Nuclear receptor ROR-gamma (Homo sapiens) (UniProt P51449). The experiment in a line: qHTS assay to identify small molecule antagonists of the retinoid-related orphan receptor gamma (ROR-gamma) signaling pathway (AID 1159521; note: top concentration of the series differs between compounds; % is set by controls: 0 for no effect and ±100 for the full control effect; nearly all actives have a fitted effect of over 50% in size). The method in brief: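 Inducible-expression reporter assay: doxycycline (1 uM final) switched on RORγ in CHO cells bearing a ROR response element-luciferase construct, with test compounds present from 2 h beforehand. Decreased luminescence after 16 h defined antagonist activity.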

A short description of assay [6]: qHTS assay to identify small molecule agonists of the AP-1 signaling pathway - cell viability counter screen (AID 1159525; calls by dose curve; note: nearly all actives have a fitted effect of over 55% in size). The method in brief:
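Luminescent ATP readout (Cell Titer Glo, 30 min RT), normalised to DMSO and tetra n-octyl ammonium bromide controls. Cells were ME-180 AP-1-bla in 0.5% dialyzed FBS Opti-MEM, with a 5 h, 37 °C compound exposure.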

Assay [7] is described as follows: qHTS assay to identify small molecule agonists of the AP-1 signaling pathway (AID 1159526; calls by dose curve; note: potency is the fitted concentration of half-maximal effect).
Assay [8] addresses Retinoic acid receptor RXR-alpha (Homo sapiens) (UniProt P19793). Kind of assay: qHTS assay to identify small molecule agonists of the RXR signaling pathway (AID 1159527; calls by dose curve; note: nearly all actives have a fitted effect of over 35% in size; note: potency is the fitted concentration of half-maximal effect). The method in brief:
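Compounds in DMSO were added to RXR-alpha-UAS-bla HEK 293T cells kept in 2% charcoal-stripped serum, and incubated 16 hr at 37 C with 5% CO2. Reporter signal came from a 2 hr B/G FRET substrate step.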

Assay [9] is described as follows: qHTS assay to identify small molecule agonists of the RXR signaling pathway - cell viability counter screen (AID 1159529). Summed up: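 Counter screen: CellTiter-Glo luminescence. Cells: RXR-alpha-UAS-bla HEK 293T. Medium: 2% charcoal-stripped FBS. Treatment: 16 h, 37 C. Reagent incubation: 30 min, RT.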
Assay [10] is described as follows: qHTS assay to identify small molecule antagonists of the retinoid acid receptor (RAR) signaling pathway - cell viability counter screen (AID 1159551). Note: % is set by controls: 0 for no effect and ±100 for the full control effect; nearly all actives have a fitted effect of over 35% in size. The method in brief:
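Retinol-stimulated (1 uM final) C3RL4 cells, compound 6 h, 37 C; readout CellTiter-Glo luminescence (ATP) after 30 min RT incubation.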

A short description of assay [11]: qHTS assay to identify small molecule agonists of the retinoic acid receptor (RAR) signaling pathway (AID 1159553). Note: % is set by controls: 0 for no effect and ±100 for the full control effect. The method in brief: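 Reporter readout comes from luciferase under RARE control in C3RL4 cells; compound exposure lasts 6 hr at 37 C in 5% CO2, and luminescence is recorded following a 30 min room-temperature incubation with reagent.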
The nature of assay [12]: qHTS assay to identify small molecule antagonists of the estrogen related receptor (ERR) signaling pathway - cell viability counter screen (AID 1224818).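 Note: series mostly up to about 46 µM; viability measured after 17.5 h of compound exposure; % is set by controls: 0 for no effect and ±100 for the full control effect.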 Summed up:
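After a 6 h pre-incubation, ERR cells were dosed by pin tool with compounds, positive/negative controls or DMSO alone. Following 17.5 h at 37 C and 30 min with CellTiter-Fluor, fluorescence was recorded.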

A short description of assay [13]: qHTS assay to identify small molecule antagonists of the estrogen related receptor signaling pathway with the pleiotropic PPARgamma coactivator (PGC) cell viability counter screen (AID 1224822;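 note: series mostly up to about 46 µM; viability read after 17.5 h compound exposure; % is set by controls: 0 for no effect and ±100 for the full control effect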). Summed up:
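PGC/ERR cells were plated at 2,000 per well and allowed 6 h to settle before compound addition. Following 17.5 h at 37 C, CellTiter-Fluor reagent was added and fluorescence was read 30 min later.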

Assay [14] is described as follows: qHTS assay to identify small molecule agonists of the endoplasmic reticulum stress response signaling pathway (AID 1159516; active = well fitted activation curve with a large enough effect in the signal ratio in the repeat runs, not every such curve was filed as active; the % refers to the signal ratio; note: % is set by controls: 0 for no effect and ±100 for the full control effect). Summed up:
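An ESRE-bla HeLa cell assay: compounds were pin-transferred from DMSO onto overnight-plated cells and left 5 hr at 37 C. Substrate was then loaded for 2 hr at room temperature before reading fluorescence at 460 nm and 530 nm.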

Assay [15] can be described thus: qHTS assay to identify small molecule agonists of the endoplasmic reticulum stress response signaling pathway - cell viability counter screen (AID 1159517; calls by dose curve). The method in brief: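 HeLa cells carrying an ESRE-driven beta-lactamase reporter receive compound for 5 hr at 37 C. Cell viability is then gauged with CellTiter-Glo by luminescence, 30 min at room temperature.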

A short description of assay [16]: qHTS assay to identify small molecule antagonists of the retinoic acid receptor (RAR) signaling pathway (AID 1159552). Summed up:
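Antagonism of retinol-induced RARE reporter activity was measured in C3RL4 cells. Exposure to compounds and 1 uM final retinol lasted 6 hr at 37 C, with luminescence as endpoint.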

Assay [17] is described as follows: qHTS assay to identify small molecule antagonists of the estrogen related receptor (ERR) signaling pathway (AID 1224819). The method in brief:
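Luminescence readout (One-Glo, 30 min, RT) of ERR cell line after 18 h compound exposure at 37 C; cells seeded 2,000/well, pre-incubated 6 h, compounds pinned from DMSO stocks.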

A short description of assay [18]: qHTS assay to identify small molecule agonists of the estrogen related receptor (ERR) signaling pathway (AID 1224820). Note: % is set by controls: 0 for no effect and ±100 for the full control effect. The method in brief:
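ERR reporter cell line (from NTP), 2,000 cells/well, incubated 6 h before compound addition, then 18 h at 37 C. Luminescence measured 30 min after One-Glo reagent at room temperature.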

The subject of assay [19] is estrogen-related receptor alpha (ERRalpha) with PGC-1alpha coactivator, human. The experiment in a line: qHTS assay to identify small molecule antagonists of the estrogen related receptor signaling pathway with the pleiotropic PPARgamma coactivator (PGC) (AID 1224821; calls by dose curve). Summed up:
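PGC/ERR reporter cell line, plated 6 h before compound addition, then exposed 18 h at 37 °C. Luciferase activity read by luminescence 30 min after One-Glo addition; decrease indicates antagonism.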

Where “and” joins values, the source holds several entries; their conditions need not be identical. Equal entries are not always repeated. Records with an inconclusive call do not appear. Values without a mark were called inactive. Calls of active or inactive are those of the source. Unless noted, calls come from the whole dose curve; as a rule, active = well fitted curve in the direction sought with a large enough effect in the repeat runs; inconclusive = weak or mixed curves; inactive = no such curve, though single readings can be large; an effect the other way counts as inactive or inconclusive.

Sequence of Retinoic acid receptor RXR-alpha (Homo sapiens) (P19793 whole entry, looked up): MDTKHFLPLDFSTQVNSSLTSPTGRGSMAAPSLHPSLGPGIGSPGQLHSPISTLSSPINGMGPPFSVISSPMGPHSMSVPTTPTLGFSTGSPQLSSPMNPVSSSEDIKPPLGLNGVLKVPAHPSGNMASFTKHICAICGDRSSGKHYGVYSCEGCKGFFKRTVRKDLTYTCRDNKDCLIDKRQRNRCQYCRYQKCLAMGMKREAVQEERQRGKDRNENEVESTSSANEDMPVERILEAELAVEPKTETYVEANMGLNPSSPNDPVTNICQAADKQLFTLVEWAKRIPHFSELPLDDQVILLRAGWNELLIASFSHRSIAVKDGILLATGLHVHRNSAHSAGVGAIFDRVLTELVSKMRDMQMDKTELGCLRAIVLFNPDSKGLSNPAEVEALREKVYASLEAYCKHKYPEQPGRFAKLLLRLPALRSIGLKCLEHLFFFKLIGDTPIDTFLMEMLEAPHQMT

For `C[C@]12CCC(=O)C=C1CC[C@@H]1[C@@H]2[C@@H](O)C[C@@]2(C)[C@H]1CC[C@]2(O)C(=O)CO`, the compound was called inactive in assay [1], in assay [2], in assay [3], in assay [4], in assay [6] and in [9]. Besides, the result in [10], in assay [12] and in [13] was inactive. The Potency result in assay [5], in assay [7], in [8] and in assay [11] was “inactive” each time.

For `CCc1ccccc1CC`, the call in assay [1], in assay [3], in assay [14], in [4], in [6] and in assay [9] was inactive. Further, in assay [10], the compound was called inactive. Also, the viability change, negative = cytotoxic in assay [2] is 4.82% [at 15.1 µM]. For the same compound, the Potency entry in [15], in [5], in assay [7] and in assay [8] was “inactive” each time.

On to `COc1cc(OC)c(C(=O)CCCN2CCCC2)c(OC)c1`, for which the result in [1], in assay [2], in [3], in assay [4], in assay [6] and in assay [9] was inactive. Further, the compound was classed as inactive in assay [10]. For the same compound, the Potency entry in assay [15], in assay [5], in [7] and in assay [8] was “inactive” throughout.

Regarding `O=C(O)c1ccccc1C(=O)O`, the result in [1], in assay [2], in assay [3], in assay [14], in assay [4] and in [6] was inactive. Moreover, the compound was classed as inactive in assay [9] and in assay [10]. Also, the Potency result in assay [5], in assay [7], in assay [8] and in assay [11] was “inactive” in each case.

For `C=CCCCCCCCCC(=O)O`, the call in assay [1], in assay [2], in assay [3], in assay [14], in [4] and in [6] was inactive. Further, the result in assay [9] and in [10] was inactive. For the same compound, the Potency entry in assay [5] and in [7] was “inactive” in each case. Besides, in assay [8], the Potency was 43.6 µM (active).

With `O=C(OCC1CCC2OC2C1)C1CCC2OC2C1` (configuration not stated), the compound was classed as inactive in assay [1], in [2], in assay [3], in [14], in assay [4] and in assay [6]. Besides, the outcome in assay [9], in assay [10] and in assay [16] was inactive. Further, the Potency result in [5], in assay [7], in assay [8] and in [11] was “inactive” each time.

`Cc1ccc(C(C)C)c(O)c1`: the compound was called inactive in [2], in [3], in assay [4], in assay [6], in assay [9] and in [10]. Moreover, the Potency result in [15], in assay [5], in assay [7], in assay [8] and in assay [11] was “inactive” throughout.

As to `O=C1c2ccccc2CCc2ccccc21`, the compound was classed as inactive in [1], in assay [2], in assay [3], in [14], in [4] and in assay [6]. Besides, the result in assay [10] and in assay [16] was inactive. The Potency entry in assay [15], in [5] and in assay [8] was “inactive” throughout. Moreover, the Potency in assay [7] is 35.4 µM (active) and 23.9 µM (active).

On to `CC(C)(Oc1ccc(CCNC(=O)c2ccc(Cl)cc2)cc1)C(=O)O`, for which the compound was classed as inactive in assay [1], in assay [2], in assay [3], in assay [14], in assay [4] and in assay [6]. The result in assay [9], in assay [10], in assay [12], in assay [17], in assay [18] and in [19] was inactive. Also, the call in [13] was inactive. Moreover, the Potency result in assay [5], in assay [7] and in [8] was “inactive” each time.

Turning to `O=S(=O)(O)c1ccc(N=Nc2c(O)ccc3cc(S(=O)(=O)O)ccc23)cc1`, the outcome in [1], in [2], in assay [3], in [4], in assay [6] and in assay [9] was inactive. In addition, the compound was called inactive in assay [10]. In addition, the Potency result in assay [5], in assay [7], in assay [8] and in assay [11] was “inactive” throughout.
